Measured values from PubChem BioAssay AID592 (National Center for Advancing Translational Sciences (NCATS), 2007).
Where “and” joins values, the source holds several entries; their conditions need not be identical. Equal values may be shown once. Among all 59,000 compounds or so, fewer than 10 were called active. No rule for the calls is given here. Only a sample is shown.

test: qHTS Assay for Spectroscopic Profiling in A647 Spectral Region; settings: Compound fluorescence, A647 channel (570/671 nm), Tris buffer; active compounds read high
From the text: NIH Molecular Libraries Screening Centers Network [MLSCN] NIH Chemical Genomics Center [NCGC] […] Occasionally, the artifactual effect may originate from the compounds own spectral or other biophysical properties which generally tend to track its assay concentration. Pre-screening/profiling the library with respect to the compounds spectral properties should help one exclude false positives early on. While the most informative fluorescent profiling data set is obtained by performing a full excitation and emission scan of each well by using a monochromator-based plate reader, such an approach is practical only on a very limited scale as scanning each well requires long time. An alternative approach, applied here, is to perform plate reader scans using selected excitation and emission wavelength pairs to generate a multidimensional relational database that correlates compound concentration and the respective relative fluorescence intensity at a given wavelength set. A standard curve of Alexa 647 (A647) present on each plate as six-point concentration series, was used to compute a normalized fluorescence response, termed dye-equivalent concentration, for each compound at each concentration.
NCGC Assay Protocol Summary: Buffer: 100 mM Tris buffer, pH 8.0 Dye standard plate: The wells in columns 1 through 4 of a Kalypsys polypropylene 1536-well compound plate were filled with standard solutions of fluorophore corresponding to the spectral region of interest. Solutions of A647 were placed in the following wells: AC1, AD1: 3 mM, AC2, AD2: 300 uM, AC3, AD3: 30 uM, AC4, AD4: zero (DMSO), AE1, AF1: 3 uM, AE2, AF2: 900 nM, AE3, AF3: 300 nM, AE4, AF4: zero (DMSO). Assay Steps: Six uL of buffer were dispensed to 1536-well Greiner black plates. Compounds and dye standards (23 nL) were transferred via Kalypsys PinTool. The plates were incubated for 15 min at room temperature, and then read on ViewLux (Perkin-Elmer) High-throughput CCD imager using 570 nm and 671 nm excitation and emission filter set. Keywords: NIH Roadmap, MLSCN, MLI, MLSMR, qHTS, NCGC, A647, A-647, Fluorescent Profiling.

Max dye-equivalent concentration, inactive:
O=c1c(CCc2ccccc2)nc2cnc(N3CCNCC3)nc2n1Cc1cccs1 1 nM
O=C(OCC(=O)N1CCN(C(=O)c2ccco2)CC1)c1ccccc1Cc1ccccc1 7.2 nM
CCOc1ccccc1N=C1NC(=O)CS1 4.1 nM
CCOC(=O)C1CCN(C(c2cc3cc(C)cc(C)c3[nH]c2=O)c2nnnn2C2CCCCC2)CC1 (configuration not stated) 1 nM
CCCSC1=C(C#N)C(c2ccccc2C)C(C(=O)OC)C(=O)N1 (configuration not stated) 58 nM
COCC(C)n1c(SCc2ccc(C(=O)OC)o2)nc2ccccc2c1=O (configuration not stated) 1.6 nM
COC(=O)c1ccc(C2CC(=O)Nc3cc(OC)c(OC)cc32)cc1 (configuration not stated) 1 nM
CC(C)c1nc(N2CCOCC2)c(C#N)c2c1COC(C)(C)C2 69 nM
CCCC(=O)Nc1c(O)c2ccccc2[nH]c1=O 1 nM
C=C(C)CSc1nc(N)c2c3c(sc2n1)CCC3 1.9 nM
O=C(OC1CCOC1=O)c1ccc(-c2nc3ccccc3s2)s1 (configuration not stated) 1 nM
CCCS(=O)(=O)C(=C1Nc2ccccc2N1)S(=O)(=O)CCC 1 nM
CSc1sc(C)cc1C1C(C#N)=C(N)N(c2cccnc2)C2=C1C(=O)CCC2 (configuration not stated) 18 nM
CCN(CC)C(=O)N1CCN(C(=O)c2ccc(C)cn2)CC1 1 nM
CCC(CC)c1nnc(NS(=O)(=O)Cc2ccccc2)s1 5 nM
COC(=O)c1c(NC(=O)c2cccs2)sc2c1CCCC2 1 nM
CC1CCC(NC(=O)c2ccc(N3CCCC3=O)cc2)CC1 (configuration not stated) 6 nM
CCCNC(=O)Nc1ccccc1C(=O)Nc1ccc(OC)cc1 1.2 nM
COc1ccccc1-n1nnnc1S(=O)(=O)Cc1ccc(Cl)cc1 37 nM
CCN1C(=O)/C(=C2/Sc3ccccc3N2CCCS(=O)(=O)O)SC1=S 1 nM
CCCCC(=O)Nc1ccc(C(=O)NCCCn2ccnc2)cc1 2.5 nM
CCOC(=O)CNC(=O)CSc1nnc(COc2ccc(Cl)cc2)n1CC 39 nM
N#C/C=C1\Sc2ccccc2C(=O)N1CC(=O)N1CCN(S(=O)(=O)c2ccccc2)CC1 1 nM
N#CC1=C(N)C(C#N)(C#N)[C@H](c2ccsc2)[C@H]2COCC=C12 25 nM
CC(C)C[C@H](NC(=O)[C@@H]1O[C@H]1C(=O)O)C(=O)NCCCCN=C(N)N 60 nM and 51 nM
Cc1ccc2[nH]c3c(c2c1)CN(C(=O)CN1CCN(c2ccccc2)CC1)CC3 12 nM
Cc1ccc(C(C(=O)NC2CCCC2)N(Cc2ccco2)C(=O)CCC(=O)Nc2ccccn2)cc1 (configuration not stated) 23 nM
CC(=O)/C(C)=N\O 34 nM
COC(=O)c1cc(C(=O)OC)cc(N2C(=O)CC(N3CCN(c4ccccc4)CC3)C2=O)c1 (configuration not stated) 14 nM
CC(=O)Nc1ccc(S(=O)(=O)Nc2nc3n(n2)C(c2ccccc2)CC(=O)N3)cc1 (configuration not stated) 16 nM
N#Cc1c(N)sc2c1CCN(C(=O)OCc1ccccc1)C2 36 nM
O=S(=O)(c1cccc(S(=O)(=O)N2CCC(n3nnc4ccccc43)CC2)c1)N1CCCCC1 23 nM
CC(=O)/C(=N\N=C(N)N)c1ccccc1 1 nM
Clc1ccc(Cc2nn3c(-c4ccncc4)nnc3s2)cc1 4 nM
CCc1cc(Br)ccc1NC(=O)C1CCCO1 (configuration not stated) 19 nM
CCCS(=O)(=O)Nc1c(C(=O)O)[nH]c2ccccc12 1 nM
CCCCSc1nnc(-c2ccc(C)cc2)o1 5.1 nM
CCOC(=O)c1oc2ccccc2c1NC(=O)c1cccs1 5.6 nM
CCCS(=O)(=O)N1CCCC(C(=O)N2CCN(c3ccccc3)CC2)C1 (configuration not stated) 1 nM
COc1ccc(CN2CN(C(C)C)CSC2=S)cc1 1 nM
COc1ccc(-c2cc3n(n2)CCc2nc4ccccc4n2-3)cc1 1 nM
O=C1c2oc3ccc(Br)cc3c(=O)c2C(c2cccc(F)c2)N1CCO (configuration not stated) 3.9 nM
Cc1cc(N2CCCCC2)nc2ccc(Cc3ccc4nc(N5CCCCC5)cc(C)c4c3)cc12 3.4 nM
O=C(NC1CC2CCCC(C1)N2C(=O)N1CCCCC1)C1CCCCC1 (configuration not stated) 31 nM
CCCCOc1ccccc1/C=c1/sc2nc(-c3oc4ccccc4c3C)nn2c1=O 22 nM
COc1ccccc1N1CCN(C(=O)Cn2nnc(-c3cccs3)n2)CC1 1 nM
COc1ccccc1CNc1ncnc2ccc(-c3ccc4c(c3)OCO4)cc12 31 nM
Cn1c(NC(=O)c2ccco2)c(-c2ccccc2Cl)c(=O)c2ccccc21 1 nM
NC(=S)c1ccc(C(N)=S)o1 5.7 nM
c1ccc(-c2nnc3n2NC(c2ccc4c(c2)OCO4)S3)cc1 (configuration not stated) 12 nM
O=C(CCc1ccccc1)Nc1ccc(NC(=O)C2CC2)nc1 45 nM
COC(=O)c1ccc(NCC(=O)c2ccccc2)cc1 1.7 nM
